# Shown are actives, neighbours in structure and some others; about 11% of the full set was active somewhere.
# VP16 counter: Gal4-VP16 reporter inhibition counter-screen. Drosophila S2 Gal4-VP16 UAS-luciferase, luminescence, 20 h. Potency, µM (doses to about 53.6 µM), for inactives: top-dose activity, negative = inhibition, actives largely listed as inhibitors. hit rate 3.5% among 310,000. AID 2546;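 note: Gal4-VP16 expression switched on by copper sulfate through the metallothionein promoter; potency is the fitted concentration of half-maximal effect; % is set by controls: 0 for no effect and ±100 for the full control effect; nearly all actives have a fitted effect of over 50% in size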
# RORgamma inh: blocks mouse ROR gamma transcriptional activity; hit rate 5.4% among 310,000; AID 2551; Potency, µM (series often up to 53.6 µM), without a hit: top-dose activity change, negative = inhibition, actives largely listed as inhibitors; Drosophila S2 Gal4-RORgamma UAS-luciferase reporter, 20 h; note: potency is the fitted concentration of half-maximal effect; % is set by controls: 0 for no effect and ±100 for the full control effect; nearly all actives have a fitted effect of over 60% in size
# Target sequence (P51450 whole entry, looked up, the tested form may be a part): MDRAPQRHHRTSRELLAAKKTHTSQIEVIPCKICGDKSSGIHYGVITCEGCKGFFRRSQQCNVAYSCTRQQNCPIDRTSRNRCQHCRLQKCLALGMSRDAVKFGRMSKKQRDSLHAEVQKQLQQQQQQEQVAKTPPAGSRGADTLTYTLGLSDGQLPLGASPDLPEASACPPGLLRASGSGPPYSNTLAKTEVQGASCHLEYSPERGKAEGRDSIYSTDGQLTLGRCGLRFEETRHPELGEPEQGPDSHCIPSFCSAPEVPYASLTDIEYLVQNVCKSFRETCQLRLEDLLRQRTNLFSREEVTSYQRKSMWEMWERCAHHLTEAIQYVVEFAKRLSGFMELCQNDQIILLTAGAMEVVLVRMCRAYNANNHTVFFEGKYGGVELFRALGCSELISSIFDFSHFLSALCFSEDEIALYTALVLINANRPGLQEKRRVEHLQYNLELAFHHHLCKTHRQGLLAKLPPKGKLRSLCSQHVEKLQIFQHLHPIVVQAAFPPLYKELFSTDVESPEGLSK
#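 Stably transfected Drosophila Schneider cells are the test system, with ROR gamma fused to Gal4 and luciferase under UAS control; luminescence is read after 20 hr of 700 uM copper sulfate induction at ambient temperature.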
# MCF10A rerep: DNA re-replication induction in MCF 10a cells; MCF 10A DNA re-replication, Hoechst nuclear intensity, 48 h; Potency, µM (series often up to 46.1 µM), inactives show at the top dose activity, positive = re-replication, most hits filed as activators; hit rate 2.9% among 350,000; AID 624296; note: potency is the fitted concentration of half-maximal effect; % of control where 0% means no effect; nearly all actives have a fitted effect of over 50% in size
# SW480 rerep: DNA re-replication induction in SW480 cells; SW480 DNA re-replication, Hoechst DNA content imaging, 48 h; Potency, µM (highest dose often 46.1 µM), without a hit: top-dose re-replication activation, actives largely listed as activators; hit rate 1.8% among 340,000; note: potency is the fitted concentration of half-maximal effect; % of control where 0% means no effect; nearly all actives have a fitted effect of over 55% in size
#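 Per well, 250 cells were exposed to pinned compound for 48 hr. Nuclear DNA was visualised with Hoechst (40 min, 37 C) and total object intensity recorded by fluorescence scanning.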
# IL-1B inflam inh: inflammasome signaling inhibition, IL-1 beta readout. THP-1 LPS/ATP IL-1B secretion, AlphaLISA, 16 h; hits give low values. AID 743279. activity change, % at 57.5 µM. hit rate 4.7% among 360,000; in the data active = activity change below about -50%; inconclusive = mostly about -30% to -49%; note: % is set by controls: 0 for no effect and ±100 for the full control effect
#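 THP-1 cells pretreated 1 hr with compounds (up to 57.5 uM final), then stimulated with LPS (250 ng/mL final) plus ATP (1.25 mM final); secreted IL-1B measured by AlphaLISA after 16 hr, decreased signal indicating inhibition.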
# Numbers without * were called inactive; ? = inconclusive; . = not tested or not shown; [ ] = another dose, or the depositor's remark. Unless noted, calls come from the whole dose curve; as a rule, active = well fitted curve in the direction sought with a large enough effect; inconclusive = small, poorly fitted or top-dose-only effect, or another doubt; inactive = no such curve, though single readings can be large; an effect the other way counts as inactive or inconclusive.
SMILES,VP16 counter,RORgamma inh,MCF10A rerep,SW480 rerep,IL-1B inflam inh
Oc1ccccc1/C=N/Nc1ccnc(SCc2ccccc2)n1,0.316µM*,0.355µM*,0.6%,?,34.7
COc1ccc(N(C(=O)c2ccncc2)S(=O)(=O)c2cccc([N+](=O)[O-])c2)cc1,-9.0%,28.5%,12.9%,-13.9%,4.1
CCN(CC)c1ccc(S(=O)(=O)N2CCOCC2)cc1NC(=O)CN1CCc2ccccc2C1,-17.1%[10 µM],3.16µM*,7.4%,-22.8%,-110.5*
O=C(CN1C(=O)NC2(CCCC2)C1=O)Nc1ccc(F)c(Cl)c1,-6.6%,10.0%,-5.8%,-13.5%,-5.5
CC(C)COCC(CN(Cc1ccccc1)c1ccccc1)N1CCCC1 (centres undefined),?,?,1.4%,0.5%,-82.6*
O=C(NNC(=O)c1nc(Cl)ccc1Cl)c1ccc(F)cc1,?,11.2µM*,27.4%,-13.0%,-7.2
O=C(Nc1ccc([N+](=O)[O-])cc1)Nc1ccc(Cl)cc1F,-13.6%,12.4%,?,?,-92.7*
CCOC(=O)C1=C(c2ccccc2)NC(N)=NC1c1ccc(OCc2ccc(Cl)cc2)c(OC)c1 (centres undefined),-18.2%,-0.7%,18.4µM*,?,?
CCCN(CCC)c1nc2ccccc2nc1C(C#N)C(=O)OCCOC (centres undefined),7.5%,-30.9%,?,12.1%,-62.4*
O=C(N/N=C\c1ccc(Sc2ccccn2)o1)c1cccc(Br)c1,?,8.91µM*,?,6.2%,?
COc1cc2nc3n(c(=O)c2cc1OC)-c1ncccc1C(=O)NC3Cc1ccccc1 (centres undefined),.,.,.,.,-25.1
Cc1ccc(S(=O)(=O)N(C(=O)c2ccncc2)c2ccc(OC(=O)c3ccncc3)c3ccccc23)cc1,?,12.6µM*,?,12.9%,-78.8*
O=C(N/N=C/c1cccc(O)c1)c1ccc2c(c1)OCCO2,6.31µM*,3.16µM*,-4.3%,-23.1%,-11.9
Nc1c2c(=O)[nH]c(O)cc2nn1-c1ccccc1,.,.,-1.1%,0.3%,35.9
Cc1ccc(C(=O)Nc2ccc(N3CCN(S(C)(=O)=O)CC3)cc2)cc1C,4.2%,17.3%,?,16.4µM*,-3.5
CCn1c(Cc2ccccc2)nnc1SCC(=O)c1c(N)n(C2CC2)c(=O)[nH]c1=O,.,.,-8.0%,-11.7%,5.0
O=C(O)c1ccc(S(=O)(=O)NCC2CCCCC2)cc1,-6.2%,4.1%,-4.4%,-2.4%,16.8
COc1cc2c(cc1OC)C(C)N(C(=O)c1cccc([N+](=O)[O-])c1)CC2 (centres undefined),-7.2%,?,17.4%,1.1%,-52.9*
C=CCn1c(/N=C/c2ccc(OC)cc2)nc2ccccc21,5.3%,-39.9%,0.2%,-1.4%,4.3
COc1ccc(C(=O)O)cc1S(=O)(=O)Nc1cc(Cl)ccc1N1CCOCC1,.,.,10.7%,-5.9%,4.1
Cc1ccc(-c2nc(NCCN3CCOCC3)c3ccccc3n2)cc1,3.1%,26.3%,-4.9%,0.0%,-59.1*
S=c1[nH]nc(C2CC2)n1Cc1ccco1,3.8%,-15.8%,0.3%,27.4%,-6.5
CN1CCN(C2CN(CCc3ccccc3)S(=O)(=O)C2)CC1 (centres undefined),.,.,.,.,11.0
CC(C)N1CCC(C)(C(=O)Nc2cccc3c2CCCC3)C1 (centres undefined),.,.,.,.,0.0
C=C1C[C@@]23CC4C5[C@@]6(C)C[C@H](O)C[C@@]57C2[C@H](O)[C@@H]1[C@H](O)[C@H]3[C@H]7N4C6,1.7%,4.9%,.,.,.
SMILES,VP16 counter,RORgamma inh,MCF10A rerep,SW480 rerep,IL-1B inflam inh
COc1ccccc1Cn1c(/C=C/c2ccccc2)nc2ccccc21,22.4µM*,?,?,?,-79.8*
O=C(C1CCCCC1)N1CCC(c2nc3c(nnn3Cc3ccccc3Cl)c(=O)[nH]2)CC1,.,.,2.7%,-0.6%,4.5
Cc1nn(-c2ccccc2)c(N2CCCC2)c1/C=N/NC(=O)c1ccccc1O,10µM*,10µM*,?,1.4%,14.5
CCN(CC)c1ccc(C(=C2C=CC(=[N+](CC)CC)C=C2)c2ccc(N(CC)CC)cc2)cc1,.,.,?,20.6µM*,?
CCN(C/C=C/C#CC(C)(C)C)Cc1cccc(OCc2cc(-c3ccsc3)cs2)c1,5.8%,1.5%,.,.,.
C/C(=N\NC(=O)c1cccc(N/N=C(\C)c2cc(O)ccc2O)c1)c1cc(O)ccc1O,?,6.31µM*,0.0%,?,0.0
Cc1ccc(S(=O)(=O)NNc2nc3ccccc3nc2C(F)(F)F)cc1,?,17.8µM*,?,?,-10.6
CC(C)(CNS(=O)(=O)c1ccc2c(c1)OCCO2)N1CCOCC1,3.3%,7.1%,1.3%,1.7%,23.4
Cc1ccc(C(=O)NC(=S)NCC2CCCO2)cc1 (centres undefined),-21.3%,15.8µM*,5.5%,-4.0%,-10.0
COC(=O)N1CCC2(CCN(Cc3ccccc3OC)CC2)CC1,-8.2%,-17.5%,.,.,.
CC1=CC(C)(C)N(C(=O)CCl)c2cc(C)ccc21,-8.5%,-16.9%,-3.6%,2.0%,-27.9
COc1ccc(NC(=O)COC(=O)Cn2cnc3ccccc3c2=O)c(OC)c1,.,.,-3.0%,4.0%,6.0
O=c1[nH]c(C2CCN(S(=O)(=O)c3cccc(C(F)(F)F)c3)CC2)nc2c1nnn2Cc1cccc(F)c1,?,-10.9%,?,3.7%,-68.4*
Cn1cc(CN2CCCC(C(=O)c3ccc(-c4ccccc4)cc3)C2)cn1 (centres undefined),-12.9%,2.3%,0.1%,8.0%,-13.3
COc1cc(OC)cc(C(=O)NC(=S)N2CCCCCC2)c1,1.12µM*,0.501µM*,-3.7%,-3.5%,-9.8
CN(C)S(=O)(=O)c1ccc(N2CCCC2)c(C(=O)Nc2nc3ccccc3s2)c1,-1.6%,?,?,?,?
CCOC(=O)c1c(-c2ccc(C)cc2)csc1NC(=O)/C(C#N)=C/c1ccc(O)c(OC)c1,-18.4%,31.5%,20.6µM*,?,-21.7
CO[C@H]1COC(=O)C/C=C\[C@@H](C)COC(=O)[C@H]2CCCN2C(=O)C/C=C\[C@H]1C,5.2%[10 µM],-28.7%[10 µM],.,.,.
O=C(CNC(=O)c1ccc(Cl)cc1)OC1CCOC1=O (centres undefined),2.2%,-3.9%,12.9%,-1.8%,36.0
COc1ccn(C2CCCCO2)c(=O)n1 (centres undefined),.,.,-1.3%,-2.6%,-9.6
C[C@@H]1C(=O)O[C@H]2[C@@H](O)[C@@]34[C@H]5CC(C(C)(C)C)[C@]36[C@@H](OC(=O)[C@@H]6O)O[C@@]4(C(=O)O5)[C@@]12O (some centres undefined),0.4%,-1.8%,.,.,.
NC(=O)N/N=C\c1cc(Br)ccc1O,-21.6%,-16.1%,0.8%,6.7%,-9.0
COc1cc2c(C(=O)N3CCN(c4ccccc4C)CC3)c(C)oc2cc1Br,-2.8%,3.3%,11.5%,12.7%,-73.3*
O=C(NCCCn1ccnc1)c1cc2nc(-c3ccc(Br)cc3)cc(C(F)(F)F)n2n1,-9.3%,-21.5%,14.6µM*,?,?
Cc1ccc(-n2nnnc2SCC(=O)NC2CCCc3ccccc32)cc1 (centres undefined),0.7%,34.0%,9.1%,-1.3%,0.8
